High-throughput results from PubChem BioAssay.
INS-1E GSIS act: GLuc luminescence reporter in INS-1E cells, primary screen for activators of glucose-dependent secretion of insulin; INS-1E GLuc reporter insulin secretion, 2-3 h; activation, % at 16.6 µM; hit rate 0.61% among 370,000;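 active = lowest replicate activation of at least 40%, so every replicate reaches that level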;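 note: 0% = median of neutral control wells and 100% = median of IBMX positive control wells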
Statin myotox sup: suppressors of simvastatin-induced myotoxicity in C2C12 myotubes; ATP luminescence, 48 h; scaled: DMSO 0, geranylgeraniol control 100; rescue of ATP level, % at 7.49 µM; hit rate 0.78% among 330,000;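 active = mean ATP rescue above about 67%, or every replicate alone reaching that limit, limit read from the data, passing the limit was not always enough; inconclusive = no clear call, values can overlap the other calls; inactive = mean under the limit and some replicate under it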;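 note: myotubes were challenged with 10 µM simvastatin during compound exposure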
PAX8 reporter: lowers PAX8-driven luciferase in RMG-I cells; inhibition, % at 12.6 µM; hit rate 1.2% among 360,000; RMG-I TPO-luciferase reporter, SteadyGlo, 24 h;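 active = mean replicate inhibition at least 60% with every replicate also reaching 60%; inconclusive = only one of the two criteria is met; inactive = mean below 60% and not all replicates reaching 60%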;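 note: luciferase light reporting Pax8 driven TPO promoter activity; plate controls were median of neutral control wells for no effect and mitoxantrone controls for full effect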
Env fusion inh: HIV envelope-mediated fusion inhibition; HeLa-JRFL Env/CEM21 cell fusion, luciferase; AID 651610; hit rate 1.1% among 360,000; inhibition, % at 12.3 µM;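 active = mean replicate inhibition score of at least 50 and every replicate individually at or above 50; inconclusive = only one of the two criteria met; inactive = mean below 50 and not all replicates reaching 50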;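 note: 0% = plate neutral controls and 100% = maraviroc near 300 nM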
EWS-Fli block: EWS/Fli transcriptional activity inhibition; A673 NR0B1-luciferase reporter, viability-normalised; inhibition, % at 12.6 µM; hit rate 0.67% among 350,000;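 active = mean inhibition of at least 50% after viability correction, with every replicate also passing that limit; inconclusive = mean reaches 50% but only one of two replicates passes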;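 note: firefly luciferase signal divided by Alamar Blue viability fluorescence both relative to DMSO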
miR-122 sensor: inhibitors of miR-122 in Huh7 cells. Huh7 miR-122 Renilla luciferase sensor, 48 h; neutral wells = 0, positive control = 100. activation (reporter increase), % at 12.5 µM. hit rate 0.3% among 340,000;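 active = mean replicate activation score at least 90 and every replicate individually at or above 90; inconclusive = only one of the two criteria met; inactive = neither criterion met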;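 note: higher luciferase means less miR-122 activity so hits act as miR-122 inhibitors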
The depositor's hits bear a star; i = inactive; ? = inconclusive; . = no result shown; [ ] = another dose, or the depositor's remark. This is a sample that favours compounds with a hit; in the whole collection about 3.1% have one here.

SMILES	INS-1E GSIS act	Statin myotox sup	PAX8 reporter	Env fusion inh	EWS-Fli block	miR-122 sensor
O=c1c2ccccc2nc(/C=C/c2ccc([N+](=O)[O-])o2)n1-c1ccc(O)cc1	-17.0	.	68.8*	i	83.8*	95.4*
CC1C(OC(=O)CCC(=O)NC(C)(C)CO)O[C@H]2OC3(C)CC[C@H]4[C@H](C)CCC1C24OO3 (stereo partly specified)	-7.9	-6.3	77.4*	45.2	23.4	-3.7
O=C1N(c2ccc(Cl)cc2)C(c2cccnc2)N2CCCN12 (stereo unspecified)	8.4	.	-24.0	-11.4	-24.1	.
CCC12CN3CC(CC)(CN(C1)C3c1cccnc1)C2=O (stereo unspecified)	4.7	137.3*	.	.	.	-1.0
Cc1cccc(-n2c(/C=C/c3ccc([N+](=O)[O-])o3)nc3ccccc3c2=O)c1	-2.1	.	31.1	.	37.8	4.4
CSCCC(c1nnnn1-c1ccc2c(c1)OCCO2)N1CCC(n2c(=O)[nH]c3ccccc32)CC1 (stereo unspecified)	-2.5	-17.5	93.4*	7.4	20.7	-0.7
O=c1[nH]c2ccccc2n1C1CCN(C(c2cccc3ccccc23)c2nnnn2Cc2ccccc2)CC1 (stereo unspecified)	9.1	-1.6	73.3*	-64.6	11.9	5.0
C[C@H]1[C@H](OC(=O)CCC(=O)NCc2ccc(C(=O)O)cc2)O[C@@H]2O[C@@]3(C)CC[C@H]4[C@H](C)CC[C@@H]1C24OO3	.	-7.6	.	.	.	-1.4
CS(=O)(=O)N1C[C@@H]2N[C@H](C1)C2c1ccccc1 (stereo partly specified)	14.8	.	.	.	.	.
CC1(C)C2([N+](=O)[O-])CN3CC1([N+](=O)[O-])CN(C2)C3c1cccnc1 (stereo unspecified)	5.2	-0.1	-8.1	1.2	2.5	0.4
ClCCN(CCCl)c1ccc(-n2cnc3c(Cl)ncnc32)cc1	.	6.2	24.1	11.0	55.2*	20.7
CC(=O)N1C[C@@H]2C(c3ccccc3)[C@H](C1)N2CC1CC1 (stereo partly specified)	14.3	.	.	.	.	.
O=[N+]([O-])c1ccc(N2CCNCC2)cc1N1CCCCC1	9.7	.	83.1*	-11.6	12.4	.
CN1[C@@H]2c3cccc(=O)n3C[C@H]1[C@H](CO)[C@H]2C(=O)NCC1CC1	8.2	0.6	-9.2	2.5[16.7 µM]	-0.9	.
CC[C@H]1C=C(C(=O)N[C@@]2(C(=O)O)C[C@H]2CC)[C@H]2CCC(=O)[C@H]2C1	.	.	-9.8	-4.3[16.7 µM]	-8.1	.
COc1ccc(-c2[nH]ncc2CNC(C)Cc2ccsc2)c(F)c1 (stereo unspecified)	2.9	.	8.3	43.7	-1.3	.
CC12CN3CC(C)(CN(C1)C3c1cccnc1)C2=O (stereo unspecified)	.	122.8*	.	.	.	2.8
O=C(O)CCCc1ccc(N(CCCl)CCCl)cc1	9.2	-3.2	-12.6	-14.8	12.6	-2.7
O=C(O)[C@H]1[C@H](CO)[C@H]2Cn3c(ccc(C4=CCCCC4)c3=O)[C@@H]1N2C(=O)Cc1ccccn1	12.1	-36.7	-4.9	-0.7[16.7 µM]	-0.5	.
O=c1[nH]cnc2nc(-c3ccc(N(CCCl)CCCl)cc3)[nH]c12	57.9*	-14.8	-218.5	-38.8	-46.2	.
OC[C@@H]1Nc2ccc(C#Cc3cccnc3)cc2[C@@H]2NCC[C@H]12	28.2	.	.	.	.	.
CC(C)CC(NC(=O)CCCNC(=O)CCC(=O)OC1O[C@H]2OC3(C)CC[C@H]4[C@H](C)CCC(C1C)C24OO3)C(=O)O (stereo partly specified)	-14.6	-216.9	73.8*	7.0	16.8	.
COc1ccc(S(=O)(=O)Cc2ccc(C(=O)N3CCC4(CC3)OCCO4)o2)cc1	.	112.5*	.	-18.5	.	1.5
COC1CCC(OC2CC(C3(C)CCC4(CC(O)C(C)C(C(C)/C=C(\C)C(=O)C(C)CC(C)C(=O)O)O4)O3)OC3(OC(C4OC(O)(CO)C(C)CC4C)CC3C)C2C)OC1C (stereo unspecified)	.	.	105.7*	47.3	64.7*	-1.9
CN(C)CC#Cc1ccc([C@@H]2[C@@H](CO)N3CCCCN(C(=O)Cc4ccccn4)C[C@H]23)cc1	3.9	.	-5.8	.	-4.9	4.0[16.7 µM]
SMILES	INS-1E GSIS act	Statin myotox sup	PAX8 reporter	Env fusion inh	EWS-Fli block	miR-122 sensor
COC(=O)[C@@H]1[C@@H](CO)[C@@H]2Cn3c(ccc(-c4ccc(F)cc4)c3=O)[C@H]1N2Cc1cccnc1	10.4	-5.6	.	5.5[16.7 µM]	-3.0	.
N[C@@H](Cc1ccc(N(CCCl)CCCl)cc1)C(=O)O	12.1	10.1	16.4	15.1	35.3	-1.3
O=c1[nH]c2ccccc2n1C1CCN(C(CCc2ccccc2)c2nnnn2C2CCCC2)CC1 (stereo unspecified)	1.2	12.7	-7.9	-30.1	28.1	2.1
O=C(O)[C@H]1[C@H](CO)[C@H]2Cn3c(ccc(-c4ccncc4)c3=O)[C@@H]1N2C(=O)C1CC1	6.1	-8.7	-3.9	10.6[16.7 µM]	-1.4	.
CCN(CCNc1ccc([N+](=O)[O-])c2cccnc12)S(=O)(=O)c1ccc(Cl)cc1	.	4.1	.	81.4*	.	1.1
CC(Cc1ccsc1)NCc1cn[nH]c1-c1ccc(F)cc1F (stereo unspecified)	11.2	-15.8	4.9	63.1*	0.5	1.4
O=C(O)[C@@H]1[C@@H](CO)[C@@H]2Cn3c(ccc(-c4ccc(F)cc4)c3=O)[C@H]1N2CC1CCCCC1	-0.1	0.0	-5.1	1.5[16.7 µM]	-0.8	.
COc1ccc(-n2nnnc2C(c2ccnc3ccccc23)N2CCC(n3c(=O)[nH]c4ccccc43)CC2)cc1 (stereo unspecified)	-12.3	-22.2	3.0	-76.4	5.6	-3.2
CCN(CC)C(=O)COc1cc(C)cc2oc(=O)c3c(c12)CCCC3	-11.8	7.7	82.2*	-16.6	14.6	1.5
COC(=O)[C@@H]1[C@@H](CO)[C@@H]2Cn3c(ccc(-c4cccc(C(=O)N(C)C)c4)c3=O)[C@H]1N2CC1CC1	2.5	.	-8.9	.	-6.3	.
CC(C)C(NC(=O)C(C(C)C)N(C)C)C(=O)N(C)C(C(=O)N1CCCC1C(=O)N1CCCC1C(=O)NCc1ccccc1)C(C)C (stereo unspecified)	-9.5	.	75.6*	-3.0	55.9*	?
CCC(C)C1NC(=O)C2CCCN2C(=O)C(CC(C)C)OC(=O)CCNC(=O)C(C)N(C)C(=O)C(C(C)C)N(C)C1=O (stereo unspecified)	-22.1	.	72.2*	14.1	19.9	2.7
Cn1cc(CCC(=O)N2CCC3(CC2)OCCO3)c2ccccc21	10.4	111.7*	.	-11.9	.	-3.5
Cn1c(=O)cc(OCCCC(=O)N2CCC3(CC2)OCCO3)c2ccccc21	.	.	.	1.3	.	-5.3
CC=Cc1ccc2n(c1=O)C[C@H]1[C@H](CO)[C@@H](C(=O)OC)[C@@H]2N1CC1CCCCC1 (mixture of isomers)	-14.6	6.0	11.7	.	6.9	0.4[16.7 µM]
CCC(c1nnnn1-c1ccc2c(c1)OCCO2)N1CCC(n2c(=O)[nH]c3ccccc32)CC1 (stereo unspecified)	-26.3	-12.5	84.6*	33.9	12.5	1.6
